Data as given in PubChem BioAssay (NCATS).
Values without a mark were called inactive. Inconclusive results are not listed. Activity calls are given as the source filed them. Unless noted, calls follow the shape of the dose curve; as a rule, active = well fitted curve in either direction with a large enough effect (not every such curve was filed as active); inconclusive = small, poorly fitted or top-dose-only effect, or another doubt; inactive = flat fitted curve, though single readings scatter.

Columns and labels:
[1] = NFAT Signaling Pathway (AID 444); settings: Jurkat NFAT-bla M1, carbachol, beta-lactamase ratio, 5 h; at 17.2 µM (top of the series) unless noted;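 also: carbachol stimulus at about its EC50 of 1 µM final; % is scaled to controls: 0 for no effect and ±100 for the full control effect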
Summary of the method: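 Jurkat cells carrying an NFAT-driven β-lactamase reporter and co-transfected muscarinic M1 receptor were treated with compound plus carbachol (1 uM final, an EC50 level) for 5 h at 37 °C. CCF4 loading followed for 1 h at RT; 460/530 nm ratio gave %activity.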

[2] = Stat Signaling Pathway (AID 446); settings: ME-180 SIE beta-lactamase reporter, IL-6 stimulated, 5 h; at 17.2 µM (top of the series) unless noted;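 also: ME-180 cervical cancer cells given 40 pM IL-6 alongside compound; SIE-controlled beta-lactamase reporter measured as 460/530 nm FRET emission ratio; % is scaled to controls: 0 for no effect and ±100 for the full control effect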
Summary of the method: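 ME-180 cells carrying a SIE-driven beta-lactamase reporter are stimulated with 40 pM IL-6 for 5 h at 37C in the presence of compound. The 460/530 nm FRET substrate ratio is read after 2.5 h at RT. Data are normalised to 300 pM IL-6 and to 125 nM JAK inhibitor controls.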

[3] = biological target: Glucocorticoid receptor (Homo sapiens) (UniProt P04150); test: GR-GFP Redistribution (AID 450;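 active = compounds whose dose series gives a full or clear partial fitted curve of increased nuclear translocation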; also: potency is read from the fitted curve at half-maximal effect)
Chain of Glucocorticoid receptor (Homo sapiens) (P04150 whole entry, looked up): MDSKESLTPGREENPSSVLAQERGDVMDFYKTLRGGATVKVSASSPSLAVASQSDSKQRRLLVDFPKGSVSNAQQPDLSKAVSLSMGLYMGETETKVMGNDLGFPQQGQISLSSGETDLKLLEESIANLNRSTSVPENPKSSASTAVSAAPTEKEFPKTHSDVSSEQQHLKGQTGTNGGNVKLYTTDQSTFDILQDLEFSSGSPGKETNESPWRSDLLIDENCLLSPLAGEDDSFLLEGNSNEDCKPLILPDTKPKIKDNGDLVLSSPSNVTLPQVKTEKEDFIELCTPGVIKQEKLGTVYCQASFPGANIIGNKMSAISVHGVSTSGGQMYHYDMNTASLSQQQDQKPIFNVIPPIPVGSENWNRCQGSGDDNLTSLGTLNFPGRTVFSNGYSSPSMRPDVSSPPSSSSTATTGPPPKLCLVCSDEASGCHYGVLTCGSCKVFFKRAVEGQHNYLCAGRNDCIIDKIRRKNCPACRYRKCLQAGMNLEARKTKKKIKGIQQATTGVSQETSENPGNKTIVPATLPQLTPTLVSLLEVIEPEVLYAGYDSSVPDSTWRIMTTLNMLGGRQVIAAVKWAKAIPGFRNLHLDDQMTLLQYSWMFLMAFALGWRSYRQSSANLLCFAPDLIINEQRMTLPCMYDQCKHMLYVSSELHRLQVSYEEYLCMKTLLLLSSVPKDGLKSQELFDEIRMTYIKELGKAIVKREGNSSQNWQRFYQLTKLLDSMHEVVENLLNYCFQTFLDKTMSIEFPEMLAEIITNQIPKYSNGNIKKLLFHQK

[4] = biological target: Cytochrome P450 3A4 (Homo sapiens) (UniProt P08684); test: qHTS Assay for Activators of Cytochrome P450 3A4 (AID 885; active = well fitted activation curve with a large enough effect; also: nearly all actives have a fitted effect of over 65% in size)
Chain of Cytochrome P450 3A4 (Homo sapiens) (P08684 whole entry, looked up): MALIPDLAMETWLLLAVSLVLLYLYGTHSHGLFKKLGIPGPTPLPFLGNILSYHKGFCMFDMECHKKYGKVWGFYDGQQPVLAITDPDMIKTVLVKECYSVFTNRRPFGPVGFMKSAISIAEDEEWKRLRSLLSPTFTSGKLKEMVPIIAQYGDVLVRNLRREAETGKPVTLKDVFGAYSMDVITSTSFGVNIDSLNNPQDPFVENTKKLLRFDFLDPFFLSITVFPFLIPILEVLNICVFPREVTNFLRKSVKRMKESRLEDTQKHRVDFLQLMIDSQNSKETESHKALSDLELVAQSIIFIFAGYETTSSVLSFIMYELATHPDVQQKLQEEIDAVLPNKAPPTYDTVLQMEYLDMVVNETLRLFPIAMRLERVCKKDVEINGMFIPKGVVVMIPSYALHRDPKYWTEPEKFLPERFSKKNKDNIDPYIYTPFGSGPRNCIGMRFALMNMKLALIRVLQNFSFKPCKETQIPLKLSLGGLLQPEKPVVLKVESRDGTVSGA
Summary of the method: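 Human CYP3A4 (20 nM) with Luciferin-PPXE at 25 uM (its KM) in 200 mM KPO4; 10 min compound preincubation, then NADPH regeneration and 60 min reaction at RT. Luciferin read by luminescence; normalized to 57 uM ketoconazole full inhibition.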

SMILES | activity change, negative = inhibition [1] | activity, negative = inhibition [2] | Potency [3] | Potency [4]
CNC(=O)c1cc2c(ccc3ccccc32)oc1=N | -5.77% | 13.1% | > 20.6 µM | –
O=C(NCc1ccccc1)/C(=N\O)c1ccccc1 | 12.4% | 3.38% | > 20.6 µM | –
COc1ccccc1-c1nnc2sc(C3CCCCC3)nn12 | -6.47% | 8.63% | > 20.6 µM | –
Cc1cc(C)n(S(=O)(=O)Cc2ccccc2)n1 | -1.74% | 14.5% | > 20.6 µM | –
COc1cccc(-c2nnc3sc(-c4ccc(C)cc4)nn23)c1 | -10.2% | 1.68% | > 20.6 µM | –
COc1cccc(N2CCN(c3ncnc4c3[nH]c3ccccc34)CC2C)c1 (centres undefined) | -139% (active) | -104% (active) | > 20.6 µM | –
O=C1CC(NCc2ccc3c(c2)OCO3)C(=O)N1Cc1ccc2c(c1)OCO2 (centres undefined) | 15.6% | -1.08% | > 20.6 µM | –
c1ccc(N2CCN(c3nc(-c4ccccn4)nc4ccccc34)CC2)cc1 | 0.815% | -14.9% | > 20.6 µM | –
Cc1cc(=O)[nH]c(SCC(=O)c2ccccc2)c1C#N | 14.5% | -5.21% | > 20.6 µM | –
Brc1cccc(-c2cnc3n2CCCCC3)c1 | -87.3% (active) | -10.7% | > 20.6 µM | –
Cc1cc(OCCN2CCCCC2)nc2ccccc12 | -29.3% | 9.41% | > 20.6 µM | –
CN(C)c1oc(-c2cccs2)nc1C#N | 8.47% | 10.4% | > 20.6 µM | –
COc1ccccc1Nc1ncc(-c2cccs2)s1 | 11.7% | -4.45% | > 20.6 µM | –
CC1(C(=O)O)CCC(C(=O)NC2CCCCCC2)C1(C)C (centres undefined) | -7.92% | 10.5% | > 20.6 µM | –
CCOC(=O)C1=C(C)N=C2SC(C)C(=O)N2C1c1ccc(C(=O)OC)cc1 (centres undefined) | -15.8% | -8.28% | > 20.6 µM | –
COc1ccc2oc(=O)c(-c3nc(C)cs3)cc2c1 | -8.83% | 17.3% | > 20.6 µM | –
CN1CCc2c(C#N)c(N3CCCCC3)nc(NCc3ccccc3)c2C1 | -7.69% | -16.2% | > 20.6 µM | –
CCCCC(=O)c1c(C)cc(C)[nH]c1=O | 4.24% | 1.99% | > 20.6 µM | –

SMILES | activity change, negative = inhibition [1] | activity, negative = inhibition [2] | Potency [3] | Potency [4]
COC(=O)c1ccc(-c2sc3nc(N4CCOCC4)c4c(c3c2N)CCCC4)o1 | -5.04% | -5.83% | > 20.6 µM | –
Cc1cc(N/C=C/C(=O)c2cccc3ccccc23)no1 | -3.82% | -10.2% | > 20.6 µM | –
N#Cc1c(N2CCCCC2)nc(N2CCCCC2)c2c1CCN(Cc1ccccc1)C2 | -13% | 17.8% | > 20.6 µM | –
CCC[C@@H]1C[C@@H](C(=O)N[C@H]([C@@H](C)O)[C@H]2O[C@H](SC)[C@H](O)[C@@H](O)C2O)N(C)C1 (some centres undefined) | 8.75% | -0.0835% | > 20.6 µM | –
Cc1noc(COc2ccccc2OCC(O)CNC(C)(C)C)n1 (centres undefined) | -1.96% | 1.99% | > 20.6 µM | –
N#Cc1nc(-c2cccs2)oc1NCc1ccccc1Cl | -29.4% | -12.6% | > 20.6 µM | –
COCCOC(=O)c1c(C)nc(SCC(=O)Nc2ccc(C)cc2)c(C#N)c1-c1ccco1 | -11.8% | -18.9% | > 20.6 µM | –
Cc1ccc(-c2nnc(-c3ccccc3)o2)cc1Br | -13.3% | 27.2% | > 20.6 µM | –
COCCCNc1nc2c(c(=O)[nH]c(=O)n2C)n1CC(O)COc1ccccc1 (centres undefined) | 16.9% | -9.93% | > 20.6 µM | –
COC(=O)[C@@H](NC(=O)c1cc(-c2ccccc2)nc2ccccc12)c1ccccc1 | -7.43% [at 38 µM] | 1.95% [at 38 µM] | > 46 µM | –
Cc1cc(C)c(C#N)c(SCC(=O)N2CCN(Cc3ccccc3)CC2)n1 | -24.4% | 11.8% | > 20.6 µM | –
CCOC(=O)c1[nH]c2ccc(OC)cc2c1NC(=O)CN1CCN(c2ccccn2)CC1 | -9.84% | -2.44% | > 20.6 µM | –
O=C(O)CSCC(=O)Nc1ccc(S(=O)(=O)N2CCCCC2)cc1 | 5.47% | 23% | > 20.6 µM | –
FC(F)(F)c1cc(CO[C@@H]2CCCN[C@H]2c2ccccc2)cc(C(F)(F)F)c1 | 16.5% [at 38 µM] | -14.5% [at 38 µM] | > 46 µM | –
CCC1(C)Cc2c(C#N)c(N)sc(=S)c2CO1 (centres undefined) | -12.1% | -10.3% | > 20.6 µM | –
Cc1cc(/C=N\O)c(C)n1-c1ccncc1 | 23.9% | -5.06% | > 20.6 µM | –
Cc1ccc(-n2ncc3c(NCc4cccnc4)ncnc32)c(C)c1 | -27.9% | -18.9% | > 20.6 µM | –
C[C@H](N)C1CCC(C(=O)Nc2ccncc2)CC1 (some centres undefined) | 3.2% [at 38 µM] | -8.56% [at 38 µM] | > 46 µM | inactive
